Measured values reported in PubChem BioAssay (Tox21).
Results filed as inconclusive are left out. Activity calls are given as the source filed them. Unless noted, the call rests on the fitted dose curve; in most records, active means well fitted curve in the direction sought with a large enough effect in the repeat runs; inconclusive means weak or mixed curves; inactive means no such curve, though single readings can be large; an effect the other way counts as inactive or inconclusive.

Key:
[1] = target: Peroxisome proliferator-activated receptor delta (Homo sapiens) (UniProt Q03181); assay: qHTS assay to identify small molecule agonists of the peroxisome proliferator-activated receptor delta (PPARd) signaling pathway (AID 743212; calls by dose curve)
Peroxisome proliferator-activated receptor delta (Homo sapiens), sequence (Q03181 whole entry, looked up): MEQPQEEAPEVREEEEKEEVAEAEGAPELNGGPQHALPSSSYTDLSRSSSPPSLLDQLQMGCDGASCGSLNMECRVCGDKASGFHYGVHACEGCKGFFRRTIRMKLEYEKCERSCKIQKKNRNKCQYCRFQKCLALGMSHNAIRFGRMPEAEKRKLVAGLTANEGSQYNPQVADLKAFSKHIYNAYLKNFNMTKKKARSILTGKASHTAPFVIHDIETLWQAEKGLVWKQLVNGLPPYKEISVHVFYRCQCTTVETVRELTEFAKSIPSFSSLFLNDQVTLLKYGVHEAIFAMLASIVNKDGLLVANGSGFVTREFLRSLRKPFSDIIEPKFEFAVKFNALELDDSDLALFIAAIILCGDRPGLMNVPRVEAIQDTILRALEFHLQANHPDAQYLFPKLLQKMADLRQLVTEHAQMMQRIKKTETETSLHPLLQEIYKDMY
In short: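 Quantitative high-throughput agonist screen in a HEK293H beta-lactamase reporter line under UAS control. Compounds in DMSO, at 37 C. Fluorescence read after 2 h with FRET substrate at room temperature.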

[2] = qHTS assay to identify small molecule antagonists of the peroxisome proliferator-activated receptor delta (PPARd) signaling pathway - cell viability counter screen (AID 743213); further: nearly all actives have a fitted effect of over 50% in size; further: potency means the concentration at half of the fitted maximal effect
In short: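 Viability counter-screen, qHTS format: PPARd-bla HEK293H, L165041 300 nM final, 17 h compound exposure at 37 C, CellTiter-Glo luminescence after 30 min RT.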

[3] = target: Peroxisome proliferator-activated receptor delta (Homo sapiens) (UniProt Q03181); assay: qHTS assay to identify small molecule antagonists of the peroxisome proliferator-activated receptor delta (PPARd) signaling pathway (AID 743215; active means well fitted inhibition curve with a large enough effect in the signal ratio in the repeat runs, not every such curve was filed as active; the % refers to the signal ratio;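 further: cells stimulated with agonist L165041 at 300 nM final during compound exposure; series mostly up to about 62 µM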)
In short: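 PPARd UAS-bla HEK293H cells were pre-incubated 5 h at 37 C, then given test compounds in DMSO plus agonist L165041 (300 nM final). After 17 h at 37 C, beta-lactamase FRET substrate was added; fluorescence read after 2 h at room temperature.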

[4] = target: Bile acid receptor (Homo sapiens) (UniProt Q96RI1); assay: qHTS assay to identify small molecule antagonists of the farnesoid-X-receptor (FXR) signaling pathway (AID 743217; active means well fitted inhibition curve with a large enough effect in the signal ratio in the repeat runs, not every such curve was filed as active; the % refers to the signal ratio)
Bile acid receptor (Homo sapiens), sequence (Q96RI1 whole entry, looked up): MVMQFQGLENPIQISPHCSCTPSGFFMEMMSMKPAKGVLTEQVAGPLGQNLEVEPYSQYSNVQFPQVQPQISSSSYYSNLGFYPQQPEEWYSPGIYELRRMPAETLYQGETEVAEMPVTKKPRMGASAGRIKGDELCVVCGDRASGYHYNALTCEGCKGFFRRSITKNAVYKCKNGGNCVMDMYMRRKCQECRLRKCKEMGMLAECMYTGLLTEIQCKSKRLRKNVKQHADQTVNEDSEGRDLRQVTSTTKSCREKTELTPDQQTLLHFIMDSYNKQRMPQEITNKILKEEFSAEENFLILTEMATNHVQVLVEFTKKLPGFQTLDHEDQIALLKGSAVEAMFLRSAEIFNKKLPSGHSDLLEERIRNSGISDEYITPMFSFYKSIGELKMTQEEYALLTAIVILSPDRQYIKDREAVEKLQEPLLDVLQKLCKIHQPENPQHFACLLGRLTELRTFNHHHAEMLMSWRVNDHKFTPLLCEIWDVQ
In short: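 FXR-UAS-bla HEK 293T cells pre-incubated 5 h at 37 °C, then exposed to compounds with chenodeoxycholic acid (50 uM final) for 16 h at 37 °C. Beta-lactamase reporter read by LiveBLAzer B/G FRET substrate fluorescence after 2 h at room temperature.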

[5] = qHTS assay to identify small molecule agonists of the farnesoid-X-receptor (FXR) signaling pathway - cell viability counter screen (AID 743218); further: nearly all actives have a fitted effect of over 45% in size; further: potency means the concentration at half of the fitted maximal effect
In short: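 FXR-UAS-bla HEK 293T cells, plated 5 h at 37 C, were exposed to compounds for 16 h at 37 C. CellTiter-Glo was then added to the same wells as the bla readout; luminescence read after 30 min at room temperature.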

[6] = target: Bile acid receptor (Homo sapiens) (UniProt Q96RI1); assay: qHTS assay to identify small molecule agonists of the farnesoid-X-receptor (FXR) signaling pathway (AID 743220; active means well fitted activation curve with a large enough effect in the signal ratio in the repeat runs, not every such curve was filed as active; the % refers to the signal ratio)
In short: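 Beta-lactamase reporter under UAS control in GeneBLAzer FXR HEK 293T cells (5000/well) measured with LiveBLAzer FRET substrate after 2 h at room temperature. Compound exposure lasted 16 h at 37C.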

[7] = qHTS assay to identify small molecule antagonists of the farnesoid-X-receptor (FXR) signaling pathway - cell viability counter screen (AID 743221; active means well fitted cell-killing curve with a large enough effect in the repeat runs, not every such curve was filed as active; further: nearly all actives have a fitted effect of over 50% in size; further: potency means the concentration at half of the fitted maximal effect)
In short: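 Multiplexed counter screen: viability of FXR-bla HEK 293T cells under agonist stimulation by chenodeoxycholic acid (50 uM, final) and test compound for 16 h at 37 C, measured by CellTiter-Glo luminescence in the reporter wells.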

[8] = qHTS assay to identify small molecule antagonists of the vitamin D receptor (VDR) signaling pathway - cell viability counter screen (AID 743225); further: nearly all actives have a fitted effect of over 50% in size; further: potency means the concentration at half of the fitted maximal effect
In short: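 HEK293T VDR-bla; cpd + 1a,25-(OH)2D3 3 nM final, 16 h 37C/5% CO2; B/G FRET substrate 2 h RT; then CellTiter-Glo 30 min RT, luminescence.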

[9] = qHTS assay to identify small molecule agonists of the endoplasmic reticulum stress response signaling pathway (AID 1159516; active means well fitted activation curve with a large enough effect in the signal ratio in the repeat runs, not every such curve was filed as active; the % refers to the signal ratio; further: potency means the concentration at half of the fitted maximal effect)
In short: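 CellSensor ESRE-bla HeLa cells, carrying a beta-lactamase reporter driven by the ER stress response element, were plated overnight and exposed to compounds for 5 hr at 37 C. Reporter activity was read as FRET substrate fluorescence after 2 hr at room temperature.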

[10] = qHTS assay to identify small molecule agonists of the endoplasmic reticulum stress response signaling pathway - cell viability counter screen (AID 1159517; calls by dose curve; further: series mostly up to about 61 µM; nearly all actives have a fitted effect of over 50% in size)
In short: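 Counter-screen wells were identical to the reporter wells. Cells were plated at 1,500 per well and dosed for 5 hr, then read for luminescence 30 min after CellTiter-Glo addition.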

[11] = target: Nuclear receptor ROR-gamma (Homo sapiens) (UniProt P51449); assay: qHTS assay to identify small molecule antagonists of the retinoid-related orphan receptor gamma (ROR-gamma) signaling pathway (AID 1159521; further: nearly all actives have a fitted effect of over 50% in size; further: potency means the concentration at half of the fitted maximal effect)
In short: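 Cells were plated, rested 4 h at 37 C, exposed to compounds for 2 h, then given 1 uM final doxycycline hyclate to induce RORγ expression. After 16 h, ONE-Glo luminescence from the ROR response element reporter was measured.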

[12] = qHTS assay to identify small molecule agonists of the AP-1 signaling pathway - cell viability counter screen (AID 1159525; calls by dose curve; further: nearly all actives have a fitted effect of over 55% in size; further: potency means the concentration at half of the fitted maximal effect)
In short: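 AP-1-bla ME-180 cells in Opti-MEM with 0.5% dialyzed FBS, compound exposure 5 h at 37 C in 15-point titration. Viability read in the same wells as ATP content by CellTiter-Glo luminescence, normalised to tetra-n-octylammonium bromide and DMSO controls.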

[13] = qHTS assay to identify small molecule agonists of the AP-1 signaling pathway (AID 1159526; calls by dose curve)
[14] = qHTS assay to identify small molecule agonists of the RXR signaling pathway - cell viability counter screen (AID 1159529); further: nearly all actives have a fitted effect of over 50% in size; further: potency means the concentration at half of the fitted maximal effect
In short: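 Steps: seed RXR-alpha-UAS-bla HEK 293T cells in assay medium containing 2% charcoal-stripped FBS; incubate 5 hr; add compounds in DMSO; incubate 16 hr at 37 C; after the bla read, add CellTiter-Glo and read luminescence at 30 min.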

[15] = target: Vitamin D3 receptor (Homo sapiens) (UniProt P11473); assay: qHTS assay to identify small molecule agonists of the vitamin D receptor (VDR) signaling pathway (AID 743222; calls by dose curve)
Vitamin D3 receptor (Homo sapiens), sequence (P11473 whole entry, looked up): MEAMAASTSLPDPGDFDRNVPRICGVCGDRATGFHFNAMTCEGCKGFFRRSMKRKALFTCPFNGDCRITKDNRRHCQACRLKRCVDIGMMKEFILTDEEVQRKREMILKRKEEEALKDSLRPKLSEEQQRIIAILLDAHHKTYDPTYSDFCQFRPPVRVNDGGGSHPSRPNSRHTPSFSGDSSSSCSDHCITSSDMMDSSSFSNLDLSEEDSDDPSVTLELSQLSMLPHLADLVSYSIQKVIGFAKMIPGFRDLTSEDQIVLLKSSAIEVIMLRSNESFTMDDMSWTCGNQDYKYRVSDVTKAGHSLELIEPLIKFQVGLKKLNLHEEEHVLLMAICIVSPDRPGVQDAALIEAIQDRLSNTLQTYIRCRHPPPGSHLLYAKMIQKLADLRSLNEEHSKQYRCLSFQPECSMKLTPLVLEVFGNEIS
In short: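 VDR-bla cells were plated 4 h at 37C/5% CO2, then exposed to compounds in DMSO for 16 h. After LiveBLAzer B/G FRET substrate addition and 2 h at room temperature, beta-lactamase reporter fluorescence was read.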

[16] = qHTS assay to identify small molecule agonists of the NFkB signaling pathway - cell viability counter screen (AID 1159515; calls by dose curve; further: nearly all actives have a fitted effect of over 55% in size; further: potency means the concentration at half of the fitted maximal effect)
In short: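 NFkB-bla ME-180 cells, 2,000/well, were plated overnight at 37 C, 5% CO2, then exposed to compounds in DMSO for 5 hr. After the bla FRET read, CellTiter-Glo was added to the same wells; luminescence was read after 30 min at room temperature.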

[17] = qHTS assay to identify small molecule agonists of the vitamin D receptor (VDR) signaling pathway - cell viability counter screen (AID 743224); further: nearly all actives have a fitted effect of over 50% in size; further: potency means the concentration at half of the fitted maximal effect
In short: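 VDR-bla cells were preincubated 4 h at 37C/5% CO2, then exposed to compounds for 16 h. After the 2 h room-temperature bla FRET read, CellTiter-Glo was added to the same wells and luminescence read after 30 min.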

[18] = qHTS assay to identify small molecule antagonists of the retinoid-related orphan receptor gamma (ROR-gamma) signaling pathway - cell viability counter screen (AID 1159520); further: nearly all actives have a fitted effect of over 50% in size
In short: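 Tet-on ROR gamma CHO cells were given compounds for 2 hr, then doxycycline hyclate at 1 uM final, and incubated 16 hr at 37 C. Viability was measured as ATP content by CellTiter-Glo luminescence.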

[19] = target: Retinoic acid receptor RXR-alpha (Homo sapiens) (UniProt P19793); assay: qHTS assay to identify small molecule agonists of the RXR signaling pathway (AID 1159527; calls by dose curve; further: nearly all actives have a fitted effect of over 35% in size)
Retinoic acid receptor RXR-alpha (Homo sapiens), sequence (P19793 whole entry, looked up): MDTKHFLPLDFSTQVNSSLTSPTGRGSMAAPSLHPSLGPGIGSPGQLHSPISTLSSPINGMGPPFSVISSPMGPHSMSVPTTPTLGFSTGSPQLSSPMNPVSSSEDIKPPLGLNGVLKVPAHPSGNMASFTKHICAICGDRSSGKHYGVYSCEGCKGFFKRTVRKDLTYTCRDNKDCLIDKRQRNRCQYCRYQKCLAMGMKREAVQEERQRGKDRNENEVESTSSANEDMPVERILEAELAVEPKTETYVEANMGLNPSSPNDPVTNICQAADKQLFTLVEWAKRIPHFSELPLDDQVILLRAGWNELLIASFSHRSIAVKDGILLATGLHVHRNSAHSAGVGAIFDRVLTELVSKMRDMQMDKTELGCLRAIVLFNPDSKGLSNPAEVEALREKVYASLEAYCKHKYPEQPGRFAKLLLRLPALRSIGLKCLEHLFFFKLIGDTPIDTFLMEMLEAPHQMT
In short: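 Cells plated at 2,000/well, rested 5 hr at 37 C, pin-dosed with DMSO compound solutions, incubated 16 hr, then loaded with B/G FRET substrate for 2 hr at RT before dual-emission fluorescence reading.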

[20] = target: Vitamin D3 receptor (Homo sapiens) (UniProt P11473); assay: qHTS assay to identify small molecule antagonists of the vitamin D receptor (VDR) signaling pathway (AID 743223; active means well fitted inhibition curve with a large enough effect in the signal ratio in the repeat runs, not every such curve was filed as active; the % refers to the signal ratio)
In short: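 Cells carrying a VDR-driven beta-lactamase reporter (VDR-bla) were co-treated with compound and 3 nM final 1alpha,25-dihydroxyvitamin D3 for 16 h at 37C; reporter activity was measured as FRET substrate fluorescence after 2 h at room temperature.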

Measured: Potency

BrC(Br)Br
not listed: [15] | [16] | [17] | [18] | [19] | [20]
inactive: all other assays above

Oc1cc(Cl)c(Cl)c(Cl)c1
active: [8] 41.4 µM | [11] 29.1 µM
inactive: [6] | [7] | [15] | [16]

CN(C)C(=S)[S-].CN(C)C(=S)[S-].[Cu+2]
active: [2] 3.36 µM | [5] 0.946 µM | [7] 2.38 µM | [17] 1.5 µM | [8] 4.74 µM | [16] 4.74 µM | [12] 6.7 µM | [14] 0.844 µM

CC(=O)[O-].CC(=O)[O-].O.O.[Cd+2]
active: [2] 19.2 µM | [7] 1.21 µM | [17] 1.21 µM | [8] 15.3 µM | [9] 0.216 µM | [14] 13.6 µM
inactive: [18]

CCOCCOC(C)=O
inactive: [2] | [7] | [9] | [11] | [12] | [13] | [14]

O=C(CBr)c1ccc(O)cc1
inactive: [2] | [4] | [7] | [15] | [8] | [9] | [10] | [12] | [19] | [14]

O=C1NCN(c2ccccc2)C12CCN(CC1COc3ccccc3O1)CC2 (stereo unspecified)
active: [14] 6.74 µM
not listed: [2] | [4] | [5] | [6] | [10] | [16] | [19]
inactive: all other assays above

CC(=O)Nc1ccc2c(c1)Cc1ccccc1-2
inactive: [3] | [7] | [17] | [8] | [9] | [18] | [12] | [13] | [19] | [14]

Cc1cc(C(F)(C(F)(F)F)C(F)(F)F)ccc1NC(=O)c1cccc(I)c1C(=O)NC(C)(C)CS(C)(=O)=O
inactive: [3] | [4] | [5] | [7] | [17] | [8] | [9] | [10] | [12] | [19]

[Cl][Sb]([Cl])[Cl]
inactive: [1] | [2] | [5] | [7] | [17] | [8] | [9] | [10] | [12] | [14]
active: [11] 5.45 µM
